One experiment has as its system BLK. The settings on record: concentration: 1 μM, replicates: in singlicate, n = 1.
Another experiment relates to BMPR1A. The settings on record: concentration: 1 μM, replicates: in singlicate, n = 1.
The next experiment concerns BMPR1B. The settings on record: concentration: 1 μM, replicates: in singlicate, n = 1.
Another experiment concerns BMPR2. The settings on record: concentration: 1 μM, replicates: in singlicate, n = 1.
A further experiment concerns BMX. The settings on record: concentration: 1 μM, replicates: in singlicate, n = 1.
Another experiment deals with BRAF. The settings on record: concentration: 1 μM, replicates: in singlicate; n = 1.
The next experiment concerns T1, BRK.
T1 construct: gene PTK6
The settings on record: concentration: 1 μM, replicates: in singlicate, n = 1.

Another experiment deals with BRSK1. The settings on record: concentration: 1 μM, replicates: in singlicate, n = 1.
The test system of the next experiment is BRSK2. Particulars: concentration: 1 μM, replicates: in singlicate, n = 1.
A further experiment relates to BTK. Particulars: concentration: 1 μM, replicates: in singlicate; n = 1.
A further experiment relates to BUB1. Particulars: concentration: 1 μM, replicates: in singlicate, n = 1.
The test system of a further experiment is CAMK1B. The settings on record: concentration: 1 μM, replicates: in singlicate, n = 1.
The next experiment deals with CAMK1D. Particulars: concentration: 1 μM, replicates: in singlicate, n = 1.
The test system of a further experiment is CAMK1G. The settings on record: concentration: 1 μM, replicates: in singlicate, n = 1.
For the next experiment, the system named is CAMK1. Particulars: concentration: 1 μM, replicates: in singlicate, n = 1.
The next experiment deals with CAMK2A. The settings on record: concentration: 1 μM, replicates: in singlicate, n = 1.
The subject of another experiment is CAMK2B. Particulars: concentration: 1 μM, replicates: in singlicate, n = 1.
A further experiment deals with CAMK2D. The settings on record: concentration: 1 μM, replicates: in singlicate, n = 1.
In another experiment the test system is CAMK2G. Particulars: concentration: 1 μM, replicates: in singlicate, n = 1.
A further experiment relates to CAMK4. Particulars: concentration: 1 μM, replicates: in singlicate, n = 1.

Values joined by “and” are separate entries in the source; they are usually repeats but may differ in a detail not shown here. Equal entries are not always repeated. Where two headings read alike, the source gives them in different places.
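Note: KINOMEscan kinase panel screen.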

On to `Cc1cccc(-c2nc(Nc3ccc4ncsc4c3)c3ccccc3n2)n1` [GW867588], for which the “%Inh” value with BLK came to 11%; in the experiment on BMPR1A, 0%; in the experiment with BMPR1B, 0%; in the experiment with BMPR2, 15%; in the experiment on BMX, 0%; in the experiment with BRAF, 7%. Moreover, the “%Inh” value in the experiment with BRK was determined as 0%; with BRSK1, 0%; in the experiment on BRSK2, 0%; in the experiment on BTK, 0%; with BUB1 it was 47%; with CAMK1B, 21%. For the same compound, the “%Inh” value in the experiment with CAMK1D was 14%; in the experiment with CAMK1G, 0%; with CAMK1 it was 26%; in the experiment with CAMK2A, 0%; in the experiment on CAMK2B, 0%; with CAMK2D it was 2%. Moreover, the entries for the “%Inh” value in the experiment with CAMK2G and with CAMK4 were 9% and 0%, respectively.
On to `Cc1cccc(-c2nc(-c3ccc(S(C)(=O)=O)cc3)sc2-c2ccncc2)c1`, for which the “%Inh” value with BLK is given as 0%; in the experiment with BMPR1A, 0%; with BMPR1B, 0%; with BMPR2 it was 0%; with BMX, 0%; in the experiment on BRAF, 15%. In addition, the “%Inh” value in the experiment with BRK is listed as 0%; in the experiment on BRSK1, 40%; in the experiment with BRSK2, 27%; in the experiment on BTK, 0%; with BUB1, 25%; in the experiment with CAMK1B, 0%. In addition, the “%Inh” value in the experiment on CAMK1D came out at 15%; with CAMK1G, 9%; with CAMK1, 5%; in the experiment on CAMK2A it was 0%; in the experiment with CAMK2B it was 0%; with CAMK2D, 4%. For the same compound, the “%Inh” value was 5% with CAMK2G and 0% in the experiment with CAMK4.
For the compound `NCCNS(=O)(=O)c1ccc(-c2ccnc3[nH]ccc23)cc1` [GSK977617], the “%Inh” value with BLK (1 µM) was 49% and 16%; in the experiment on BMPR1A (1 µM) it was 10% and 0%; in the experiment on BMPR1B (1 µM) it was 0% and 22%; in the experiment with BMPR2 (1 µM) it was 18% and 27%; with BMX (1 µM) it was 2% and 0%; in the experiment with BRAF it was 0%. The “%Inh” value is 0% and 9% with BRK (1 µM); 28% and 5% with BRSK1 (1 µM); 25% and 0% with BRSK2 (1 µM); 0% in the experiment with BTK; 69% and 81% in the experiment with BUB1 (1 µM); 52% and 70% in the experiment on CAMK1B (1 µM). For the same compound, the “%Inh” value in the experiment on CAMK1D (1 µM) was 78% and 72%; in the experiment with CAMK1G (1 µM) it was 44% and 21%; with CAMK1 (1 µM), 58% and 42%; in the experiment on CAMK2A (1 µM), 16% and 6%; with CAMK2B (1 µM), 2% and 0%; in the experiment with CAMK2D (1 µM), 42% and 23%. Also, the “%Inh” value is 42% and 20% in the experiment on CAMK2G (1 µM); 59% and 44% with CAMK4 (1 µM).
`COc1ccc(Nc2nccc(N3CCC(NC(=O)Nc4cccc(C(C)=O)c4)C3)n2)cc1` (centres unmarked) [GSK1379731]: the “%Inh” value in the experiment on BLK turned out to be 35%; in the experiment on BMPR1A, 0%; with BMPR1B, 0%; in the experiment on BMPR2 it was 0%; in the experiment on BMX it was 0%; in the experiment with BRAF, 0%. For the same compound, the “%Inh” value with BRK is given as 7%; with BRSK1 it was 0%; with BRSK2 it was 0%; with BTK it was 0%; with BUB1, 0%; with CAMK1B it was 13%. The “%Inh” value with CAMK1D is 40%; in the experiment on CAMK1G, 0%; with CAMK1, 37%; in the experiment with CAMK2A it was 0%; in the experiment with CAMK2B it was 0%; with CAMK2D, 1%. Moreover, the results for the “%Inh” value in the experiment on CAMK2G and in the experiment with CAMK4 were 11% and 0%, respectively.
`NCC(NC(=O)c1cc(-c2cn[nH]c2)c(-c2ccnc3[nH]ccc23)s1)c1ccccc1.O=C(O)C(F)(F)F.O=C(O)C(F)(F)F` (centres unmarked) [GSK1325775]: the “%Inh” value in the experiment with BLK turned out to be 0%; with BMPR1A, 0%; with BMPR1B, 80%; with BMPR2, 4%; in the experiment on BMX, 0%; with BRAF it was 0%. Besides, the “%Inh” value with BRK was 0%; in the experiment with BRSK1 it was 30%; in the experiment on BRSK2, 21%; in the experiment with BTK, 0%; in the experiment with BUB1, 94.6%; in the experiment on CAMK1B, 49%. Besides, the “%Inh” value in the experiment on CAMK1D came out at 50%; in the experiment with CAMK1G, 33%; with CAMK1, 41%; with CAMK2A, 0%; in the experiment with CAMK2B, 12%; with CAMK2D, 35%. Also, the “%Inh” value worked out at 30% in the experiment on CAMK2G and 0% in the experiment on CAMK4.
For `O=C(NCCCN1CCOCC1)c1cccc(Nc2nccc(Nc3ccc(Oc4ccccc4)cc3)n2)c1` [GW663929], the “%Inh” value in the experiment on BLK came out at 95.4%; in the experiment with BMPR1A, 0%; with BMPR1B, 0%; in the experiment with BMPR2, 15%; with BMX, 54%; with BRAF it was 0%. The “%Inh” value is on record as 69% with BRK; 6% in the experiment on BRSK1; 0% with BRSK2; 51% in the experiment with BTK; 28% in the experiment with BUB1; 37% in the experiment on CAMK1B. In addition, the “%Inh” value with CAMK1D came out at 33%; in the experiment on CAMK1G it was 0%; with CAMK1, 55%; in the experiment with CAMK2A it was 3%; in the experiment on CAMK2B it was 6%; with CAMK2D it was 2%. In addition, the “%Inh” value in the experiment on CAMK2G and with CAMK4 was 0% in each case.
`Cc1ccc(NC(=O)c2ccnc(N3CCN(C)CC3)c2)cc1-c1ccc(C(=O)NCC2CC2)cc1` [GW775604]: the “%Inh” value in the experiment with BLK, in the experiment with BMPR1A, in the experiment with BMPR1B, in the experiment with BMPR2, in the experiment with BMX and with BRAF was 0% in each case. In addition, the “%Inh” value in the experiment with BRK, in the experiment on BRSK1, with BRSK2, in the experiment on BTK, in the experiment with BUB1 and in the experiment on CAMK1B was 0% each time. Besides, the “%Inh” value in the experiment on CAMK1D, in the experiment on CAMK1G, with CAMK1, in the experiment with CAMK2A, in the experiment on CAMK2B and in the experiment with CAMK2D was 0% throughout. In addition, the “%Inh” value with CAMK2G and in the experiment with CAMK4 was 0% each time.
